The values below come from PubChem BioAssay (NCATS).

“And” between values parts separate entries of the source, which are not always exact repeats. Equal entries are not always repeated. Results filed as inconclusive are left out. Where a structure was tested more than once in an assay, its records may differ in their call. The source made the active and inactive calls. Unless noted, calls come from the whole dose curve.

The nature of test [1]: qHTS for Inhibitors of the Functional Ribonucleoprotein Complex (vRNP) of Lassa (LASV) Arenavirus: LASV Primary Screen - GLuc reporter signal (AID 1347082; calls by dose curve; tested in HEK293 reporter line; note: % is set by controls: 0 for no effect and ±100 for the full control effect; nearly all actives have a fitted effect of over 60% in size). For orientation: In qHTS, concentration-response curves come from the screen itself.
The nature of test [2]: qHTS for Inhibitors of the Functional Ribonucleoprotein Complex (vRNP) of Lassa (LASV) Arenavirus: Viability assay - alamar blue signal for LASV Primary Screen (AID 1347083; calls by dose curve; tested in HEK293 reporter line; note: % is set by controls: 0 for no effect and ±100 for the full control effect; nearly all actives have a fitted effect of over 80% in size).
A short description of test [3]: qHTS for Inhibitors of the Functional Ribonucleoprotein Complex (vRNP) of Lymphocytic Choriomeningitis Arenaviruses (LCMV): Viability assay - alamar blue signal for LCMV Primary Screen (AID 1347085; calls by dose curve; tested in HEK293 reporter line; note: % is set by controls: 0 for no effect and ±100 for the full control effect; nearly all actives have a fitted effect of over 80% in size).
Test [4] concerns the target Nucleoprotein (Lymphocytic choriomeningitis virus (strain Armstrong)) (UniProt P09992). The test can be described thus: qHTS for Inhibitors of the Functional Ribonucleoprotein Complex (vRNP) of Lymphocytic Choriomeningitis Arenaviruses (LCMV): LCMV Primary Screen - GLuc reporter signal (AID 1347086). Note: % is set by controls: 0 for no effect and ±100 for the full control effect; nearly all actives have a fitted effect of over 70% in size.
Test [5] can be described thus: Primary qHTS for inhibitors of SARS-S pseudo-typed particle cell entry (AID 1479145). Note: nearly all actives have a fitted effect of over 45% in size. Note: potency is the fitted concentration of half-maximal effect.
Test [6] is described as follows: Primary qHTS for Huh7 cytotoxicity: counterscreen for inhibitors of MERS-S pseudotyped particle cell entry (AID 1479147). For activity change, negative = cytotoxicity: % is set by controls: 0 for no effect and ±100 for the full control effect. As to conditions: outcome: dose series up to 57.1 µM unless noted.
A short description of test [7]: Primary qHTS for inhibitors of MERS-S pseudo-typed particle cell entry (AID 1479149). For activity change, negative = inhibition: % is set by controls: 0 for no effect and ±100 for the full control effect. Note: nearly all actives have a fitted effect of over 60% in size. Note: potency is the fitted concentration of half-maximal effect.
Test [8] in a line: Confirmatory qHTS to identify inhibitors of SARS-CoV-2 cell entry (AID 1645844). Note: potency is the fitted concentration of half-maximal effect; nearly all actives have a fitted effect of over 45% in size. The gist of the method:
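Luminescence entry read-out after 48 h: spike-pseudotyped MLV particles (Wuhan-Hu-1, 19-aa C-terminal truncation) added to compound-pretreated (1 h) HEK293-ACE2 cells; Data were normalised to bald PP and spike PP wells.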

Test [9] is described as follows: Cytotoxicity counterscreen for inhibitors of SARS-CoV-2 cell entry (AID 1645845). For activity change, negative = cytotoxicity: % is set by controls: 0 for no effect and ±100 for the full control effect. Note: nearly all actives have a fitted effect of over 50% in size. Note: potency is the fitted concentration of half-maximal effect. The gist of the method: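 ATP-content luminescence (ATPLite 1step, 15 min RT) read after 48 h compound exposure of Expi293F cells stably expressing human ACE2; normalized to cells-only wells and media-only wells.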
Test [10] in a line: VSVG counterscreen qHTS to identify inhibitors of SARS-CoV-2 cell entry (AID 1645847). Note: potency is the fitted concentration of half-maximal effect; nearly all actives have a fitted effect of over 65% in size. The gist of the method: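 Luminescence read after 48 h infection at 37 C with VSV-G-pseudotyped MLV particles, following 1 h compound exposure of Expi293F cells stably expressing human ACE2; scaled between bald particle and VSV-G particle wells.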
The nature of test [11]: Primary qHTS for Vero E6 cytotoxicity: counterscreen for inhibitors of SARS-S pseudo-typed particle cell entry (AID 1479150). For activity change, negative = cytotoxicity: % is set by controls: 0 for no effect and ±100 for the full control effect. The following applies: outcome: dose series up to 57.1 µM unless noted.
The nature of test [12]: Validation screen for inhibitors of Lassa infection (AID 463096). Note: potency is the fitted concentration of half-maximal effect.
Test [13] is described as follows: Inducers of the Endoplasmic Reticulum Stress Response (ERSR) in human glioma: Validation (AID 504836; active = well fitted curve in the direction sought with a large enough effect; an effect the other way counts as inactive or inconclusive; note: 0% is about no effect). An outline of the steps:
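ERSR induction read as luciferase luminescence (Bright-Glo, 10 min at room temperature) in stably transfected human U87-MG glioma cells exposed to compounds for 16 h, using GRP78 as sensor.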

The nature of test [14]: Primary qHTS to identify inhibitors of SARS-CoV-2 cell entry (AID 1645846). Note: nearly all actives have a fitted effect of over 45% in size. As to conditions: activity change, negative = inhibition: at 57.1 µM (top of the series) unless noted. An outline of the steps: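 Entry measured by luciferase signal 48 h after adding SARS-CoV-2-S pseudotyped MLV particles to HEK293-ACE2 cells preincubated 1 h with compounds. Normalisation: bald particles and spike particles.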

Test [15] addresses Alpha-galactosidase (Coffea arabica) (UniProt Q42656). As to the kind of experiment: Counterscreen for Glucocerebrosidase Inhibitors: qHTS Assay for Coffee Bean alpha-Galactosidase at pH 4.5 (AID 957; active = well fitted curve in the direction sought with a large enough effect; an effect the other way counts as inactive or inconclusive;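 note: plate controls were enzyme alone for no effect and no enzyme for full effect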). The gist of the method:
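Fluorogenic qHTS at pH 4.5 (citrate buffer with Tween-20): 2 nM enzyme, 80 uM 4-MU-alpha-galactoside substrate, compound titrated 0.7 nM to 77 uM, 20 min room temperature. Glycine/NaOH stop; 4-MU read Ex 365/Em 440; Hill-equation AC50 against no-enzyme and enzyme controls.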
(In general: Counterscreens check selectivity or assay interference.)

For test [16] the target is unchanged. As to the kind of experiment: Counterscreen for Glucocerebrosidase Inhibitors: qHTS Assay for Coffee Bean alpha-Galactosidase at pH 5.9 (AID 998; active = well fitted curve in the direction sought with a large enough effect; an effect the other way counts as inactive or inconclusive;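 note: plate controls were uninhibited enzyme for no effect and no-enzyme basal signal for full effect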). An outline of the steps: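 Fluorogenic 4-MU substrate hydrolysis, 80 uM substrate and 2 nM coffee bean alpha-galactosidase, pH 5.9 citrate buffer, 20 min at room temperature, then NaOH/glycine stop. Titration 0.7 nM–77 uM, normalized to no-enzyme and enzyme controls, AC50 via Hill equation.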

Sequence of Alpha-galactosidase (Coffea arabica) (Q42656 whole entry, looked up): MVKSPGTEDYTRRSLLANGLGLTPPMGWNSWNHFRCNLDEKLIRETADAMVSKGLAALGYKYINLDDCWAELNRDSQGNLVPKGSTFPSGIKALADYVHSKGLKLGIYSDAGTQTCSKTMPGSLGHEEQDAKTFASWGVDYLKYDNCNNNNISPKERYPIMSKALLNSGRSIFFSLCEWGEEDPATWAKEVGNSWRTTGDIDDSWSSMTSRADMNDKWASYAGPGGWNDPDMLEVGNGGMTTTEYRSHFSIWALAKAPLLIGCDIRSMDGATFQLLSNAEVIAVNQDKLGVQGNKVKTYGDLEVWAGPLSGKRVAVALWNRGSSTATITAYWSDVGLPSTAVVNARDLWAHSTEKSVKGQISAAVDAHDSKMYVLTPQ
Sequence of Nucleoprotein (Lymphocytic choriomeningitis virus (strain Armstrong)) (P09992 whole entry, looked up): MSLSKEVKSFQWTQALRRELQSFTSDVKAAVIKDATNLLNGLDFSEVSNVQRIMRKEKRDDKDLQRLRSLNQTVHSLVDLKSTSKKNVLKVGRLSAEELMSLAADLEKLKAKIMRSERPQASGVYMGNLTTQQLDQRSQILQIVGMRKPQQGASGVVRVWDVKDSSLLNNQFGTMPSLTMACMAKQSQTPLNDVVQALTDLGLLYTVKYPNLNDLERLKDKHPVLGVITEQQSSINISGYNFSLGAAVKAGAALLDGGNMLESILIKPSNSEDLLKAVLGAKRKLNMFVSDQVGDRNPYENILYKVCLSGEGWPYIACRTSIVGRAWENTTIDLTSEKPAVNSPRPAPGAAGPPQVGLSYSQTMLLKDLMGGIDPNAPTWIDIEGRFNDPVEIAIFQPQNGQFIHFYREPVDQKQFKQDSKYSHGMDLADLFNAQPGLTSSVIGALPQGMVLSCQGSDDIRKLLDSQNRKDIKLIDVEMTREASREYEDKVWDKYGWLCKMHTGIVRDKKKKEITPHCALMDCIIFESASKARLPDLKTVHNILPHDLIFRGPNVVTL

As to `COC(=O)C[C@](O)(CCCC(C)(C)O)C(=O)O[C@@H]1C(OC)=C[C@]23CCCN2CCc2cc4c(cc2[C@H]13)OCO4`, the Potency entry in test [1], in [2], in [3], in [4] and in test [9] was “inactive” in each case. The Potency in [5] is 3160 nM (active); in test [7] it was 891 nM (active); in [8], 136 nM (active); in [10], 68.1 nM (active). Also, in test [6], the compound was classed as inactive.

`C[Se]CC[C@H](N)C(=O)O`: the Potency entry in [1], in [2], in [3], in test [4], in test [5] and in test [7] was “inactive” in each case. Further, the Potency result in test [9] is “inactive”. Further, the outcome in test [6] is “inactive [at 26.4 µM]”. Moreover, in test [11], the result was inactive.

Consider `NCCCNCCCCNC(=O)C(O)NC(=O)CCCCCCN=C(N)N` (stereo unspecified), for which the Potency result in test [1], in test [2], in [3], in [4] and in [7] was “inactive” in each case. Further, the outcome in [6] and in [11] was inactive.

Regarding `CC(=O)O[C@H]1CC2(C)[C@@H](C[C@@H](O)[C@H]3[C@@]4(C)CC[C@@H](O)[C@@H](C)[C@@H]4CC[C@@]32C)C1=C(CCC=C(C)C)C(=O)O` (stereo partly specified), the Potency result in test [12], in [1], in test [2], in test [3], in test [4] and in test [5] was “inactive” throughout. Moreover, the Potency entry in test [7] and in [9] was “inactive” throughout. Besides, the compound was called inactive in test [13], in [6] and in test [11]. In test [14], the activity change, negative = inhibition is -17.3%.

For the compound `c1cc(CN2CCCNCCNCCCNCC2)ccc1CN1CCCNCCNCCCNCC1`, the Potency entry in test [1], in test [2], in [3], in [4] and in [9] was “inactive” throughout. The activity change, negative = inhibition in test [5] is -15.1% [at 5.34 µM] (inactive). In addition, the outcome in [6], in test [7] and in test [11] was “inactive [at 5.34 µM]” in each case.

For the compound `CCCCCCCCCCCC(=O)OCC(O)CO` (stereo unspecified), the Potency result in [1], in [2], in [3], in test [4], in test [5] and in test [7] was “inactive” throughout. In addition, the compound was called inactive in test [6] and in test [11].

Take `CCCCCCCCCC(=O)O`: the Potency result in [1], in test [2], in test [3], in [4], in test [5] and in [7] was “inactive” in each case. Further, in test [9], the Potency result was “inactive”. The result in test [6] and in test [11] was inactive.

Turning to `CO[C@@H]1[C@H](OC(=O)/C=C/C=C/C=C/C=C/C(=O)O)CC[C@]2(CO2)[C@H]1[C@@]1(C)O[C@@H]1CC=C(C)C`, the Potency entry in test [1], in [2], in test [3], in [4], in test [7] and in test [9] was “inactive” in each case. Also, the outcome in test [6] and in test [11] was inactive.

Turning to `COc1ccc(/C=C/C(=O)Nc2ccccc2C(=O)O)cc1OC`, the compound was called inactive in test [15], in test [16], in [13], in test [6] and in [11]. Further, the Potency was 2820 nM (active) in test [12]; 429 nM (active) in [8]; 17.8 µM (active) and inactive in [9]. In addition, the Potency entry in test [1], in [2], in test [3], in test [4] and in test [7] was “inactive” in each case. The activity change, negative = inhibition in [14] is -78.6% and -67.4%.

Turning to `CC(/C=C/C=C(\C)C(=O)O[C@@H]1O[C@H](CO[C@@H]2O[C@H](CO)[C@@H](O)[C@H](O)[C@H]2O)[C@@H](O)[C@H](O)[C@H]1O)=C\C=C\C=C(C)\C=C\C=C(/C)C(=O)O[C@@H]1O[C@H](CO[C@@H]2O[C@H](CO)[C@@H](O)[C@H](O)[C@H]2O)[C@@H](O)[C@H](O)[C@H]1O`, the Potency result in [1], in test [2], in test [3], in test [4], in test [5] and in [7] was “inactive” each time. For the same compound, the Potency entry in [9] is “inactive”. Also, the compound was called inactive in [6] and in test [11]. Also, the activity change, negative = inhibition in test [14] is -12.5%.

As to `C[C@]12CCC(=O)C[C@@H]1CC[C@@H]1[C@@H]2CC[C@]2(C)C=CC[C@@H]12`, the Potency result in test [1], in [2], in test [3], in [4], in test [5] and in test [7] was “inactive” in each case. For the same compound, in test [9], the Potency entry is “inactive”. In addition, the outcome in [6] and in test [11] was inactive. In addition, in test [14], the activity change, negative = inhibition is -21.9%.

For the compound `CCN(C(=O)c1c(O)c2c(Cl)cccc2n(C)c1=O)c1ccccc1`, the Potency entry in test [1], in test [2], in test [3], in test [4], in test [5] and in test [7] was “inactive” each time. For the same compound, the Potency entry in test [9] was “inactive”. Also, the compound was called inactive in test [6] and in [11].

Regarding `O=S(=O)(c1cccc2c(I)cccc12)N1CCCNCC1`, the call in test [15], in test [16] and in test [13] was inactive. For the same compound, the Potency entry in [12], in [1], in test [2], in test [3], in test [4] and in test [9] was “inactive” each time. For the same compound, the activity change, negative = inhibition in test [14] was -29.1%.

For the compound `CN(C)CCC(c1ccc(Br)cc1)c1ccccn1` (stereo unspecified), the Potency entry in [12], in [1], in [2], in test [3], in test [4] and in test [7] was “inactive” in each case. The Potency entry in test [9] is “inactive”. Also, the compound was called inactive in [13], in [6] and in [11].

On to `O=[N+]([O-])c1c(Cl)cccc1-c1c[nH]cc1Cl`, for which the Potency result in test [1], in test [2], in test [3] and in [4] was “inactive” in each case. Moreover, the outcome in test [6] and in test [11] was inactive.

In the case of `Cc1ccccc1O`, the Potency entry in [1], in test [2], in [3], in test [4], in [7] and in [9] was “inactive” each time. Besides, the compound was classed as inactive in [6] and in [11]. The activity change, negative = inhibition in [14] was -10.9% [at 114 µM].

Regarding `C[C@H]1COc2c(N3CCN(C)CC3)c(F)cc3c(=O)c(C(=O)O)cn1c23`, the Potency entry in test [1], in [2], in [3], in test [4], in test [7] and in [9] was “inactive” throughout. Besides, the result in [6] and in [11] was inactive. For the same compound, in [14], the activity change, negative = inhibition was -10.7% and -28.1%.

As to `O=C(O)c1nc(=O)[nH]c(=O)[nH]1`, the Potency entry in [1], in test [2], in test [3] and in test [4] was “inactive” throughout. Also, the outcome in test [6] was “inactive [at 0.573 µM]”; in test [7] it was “inactive [at 0.573 µM]”; in test [14], “inactive [at 0.702 µM]”. The activity change, negative = cytotoxicity in [11] is 2.99% [at 0.573 µM] (inactive). For the same compound, the activity change, negative = inhibition in test [14] was -18.6% [at 27.1 µM].

`CC(C)(CO)[C@@H](O)C(=O)NCCC(=O)O`: the Potency result in test [1], in [2], in [3], in test [4], in test [7] and in test [9] was “inactive” in each case. For the same compound, the result in [6] and in [11] was inactive.
